# Assay results published in the supplement of paper PMC3334620.
# Whole data set: some 33,000 sequences, median “E-score (-0.5 to 0.5)” near -0.017, cut for the highest 2% near 0.3. The list comes from a sample in which the highest values are over-represented; it also holds similar and randomly drawn sequences.
# Molecular target: T1, Sut1 (UniProt P53032)
# T1 sequence: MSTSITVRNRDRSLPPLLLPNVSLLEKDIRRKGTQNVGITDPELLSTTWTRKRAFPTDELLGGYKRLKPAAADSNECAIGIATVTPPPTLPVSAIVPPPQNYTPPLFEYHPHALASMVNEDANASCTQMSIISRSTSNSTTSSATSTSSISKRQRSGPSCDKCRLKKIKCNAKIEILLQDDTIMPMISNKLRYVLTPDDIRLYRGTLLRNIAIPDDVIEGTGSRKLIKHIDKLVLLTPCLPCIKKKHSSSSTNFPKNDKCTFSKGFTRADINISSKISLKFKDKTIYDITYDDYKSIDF
# Assay: PBM E-score (8-mer binding enrichment) (E-score (-0.5 to 0.5)); higher = stronger / more preferred TF binding
# Details: protein concentration: 200 nM; construct: GST-full length
# Experimental: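 Universal 'all 10-mer' protein binding microarrays (Agilent AMADID 015681) probed with GST-tagged S. cerevisiae TFs (full-length or DBD) made by in vitro transcription/translation (PURExpress), about 100-200 nM. Bound TF was detected with fluorescent anti-GST. Each ungapped 8-mer (which stands for itself and its reverse complement) is scored by the PBM enrichment score (E-score), a modified Wilcoxon-Mann-Whitney statistic from -0.5 to +0.5, computed with the Universal PBM Analysis Suite. Scale: above 0.35 generally sequence-specific binding.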
row,Sequence,PBM E-score
1,CTCTAAAG,-0.0246
2,CCTCCGAC,0.0212
3,ATATAGAT,0.272
4,CAATCTCA,-0.0455
5,GGACTTAC,0.352
6,CCTATCGC,-0.115
7,CCGGATAA,0.285
8,CTTAACAC,-0.122
9,AGTTCTCC,0.0174
10,CCGACTCC,0.321
11,CCCTCAGA,-0.309
12,AAAAGCAA,0.242
13,GTCCGGAA,0.402
14,TCCGGACA,0.415
15,ATGATCGC,-0.106
16,AAATTGCA,-0.0262
17,ACCGGACA,0.234
18,AGGACCTC,-0.0609
19,ATGCACGG,-0.114
20,TCGAGAAA,0.103
21,ACCGGACT,0.485
22,AGGCTCCG,0.357
23,AATTCCGA,0.371
24,CCCAAAGC,-0.0681
25,GGTGAGAA,0.137

row,Sequence,PBM E-score
1,ATCGGAGC,0.358
2,AATTGTAC,0.146
3,AGAAAAAG,0.138
4,GACACTCC,0.314
5,ACCGGAGA,0.43
6,CGTAGGCA,-0.169
7,AATCAAGA,0.0025
8,AGTCCGGG,0.485
9,CCGGAGAA,0.397
10,CACCCACG,-0.0788
11,ATGGCCGG,-0.0767
12,CGATTAAA,0.237
13,GTATAAGA,0.103
14,CACTATAA,-0.0412
15,AATTGTCT,-0.0132
16,GGCCGTTA,0.137
17,CGGCCACC,-0.0332
18,AAATATTA,0.227
19,CCTTCGCA,-0.178
20,CTCTCCGA,0.257
21,AACAATAA,0.192
22,CCAAGGAG,-0.0556
23,GCCCGCGA,-0.0595
24,TATACGGA,0.312
25,ATTCGGAC,0.455

row,Sequence,PBM E-score
1,AGAGTTTA,0.27
2,ATTACATA,0.154
3,AGAATGTC,-0.0101
4,TACTGAGA,-0.055
5,AGGGCTGA,-0.161
6,AATCCGCT,-0.0383
7,GTGCGGAA,0.0942
8,ATAATTTC,0.242
9,ACCAAACC,0.0288
10,GTGATTCA,-0.119
11,CGCTCCGA,0.317
12,GCGGACTA,0.404
13,GGCCGATA,-0.152
14,CATACCTC,-0.0271
15,AAGAACTT,0.183
16,ATCAGTTA,0.204
17,ACACCGGA,0.343
18,CATATTGG,0.112
19,CGCCGTTA,-0.0973
20,AGATGAGC,-0.0376
21,GAACGTGC,-0.234
22,CAAACTTA,0.196
23,GTCCGTCA,0.253
24,AGAGTCCA,-0.0986
25,CACCGGAA,0.361

row,Sequence,PBM E-score
1,GCAATACA,0.196
2,GAGGCATA,0.0426
3,GTCCAAAC,-0.0427
4,ATCCCTCC,-0.194
5,CAAGGCCC,-0.132
6,AGCTCCCG,-0.173
7,ACTGGGGC,-0.231
8,AAATTTAA,0.318
9,AGTCCAAA,0.169
10,ATTTTAAA,0.307
11,GCGCCTCA,-0.0448
12,AGTGGCGA,0.0883
13,AATTGAAC,0.0105
14,AACTTCTA,0.131
15,AAACTATT,0.24
16,TCTTTTCA,0.178
17,CAGGCCTG,0.0399
18,GCACCCAC,-0.155
19,CCACCGGA,0.362
20,GCCTTAAA,0.0657
21,GACTCCGA,0.486
22,AAGTCGGA,0.226
23,AGTATCAG,-0.0501
24,ATTAGACC,-0.183
25,CTGCGAGC,-0.126

row,Sequence,PBM E-score
1,AGCCAAAT,0.14
2,CCCGAAGA,-0.0672
3,ACGGTCCT,-0.258
4,TCGTTCCA,-0.0676
5,GAGTCCGC,0.282
6,AAGACTTC,-0.196
7,CAGTCACA,-0.17
8,GCAGCTCC,0.00727
9,AAACCGGA,0.309
10,GAGACCCC,-0.146
11,ACGGAAAC,0.0512
12,ATTTCGGG,0.0466
13,TAGGTACA,-0.0499
14,CGGAGTGC,0.468
15,AATAATAT,0.346
16,CGAGTTTA,0.0867
17,CCAGTCCG,0.222
18,GTCCGGAC,0.469
19,ACCTTCGC,-0.0159
20,GCTCCCCC,-0.444
21,AACAAATG,0.159
22,CCGGAAGA,0.312
23,TCGGAGAA,0.436
24,AATCCGAG,0.0276
25,AGATGGCA,0.0507

row,Sequence,PBM E-score
1,TGGACTAA,-0.104
2,ACCAAAGG,-0.0819
3,ATACGGGC,-0.126
4,GCAACGGC,-0.0987
5,GGTCCGAC,0.24
6,GAAGTCTA,0.0111
7,ATTTCGGC,0.0959
8,CCTCGGGC,-0.209
9,TGGAATAA,0.122
10,CAGTCAAA,0.0987
11,CTTAATAA,0.217
12,AGCACGCG,0.0217
13,CTCAGCGA,-0.204
14,CAATTCCA,-0.032
15,AGAAATGC,0.048
16,GCCCAGCC,-0.184
17,ACAAATAG,0.113
18,CCGGAATA,0.294
19,AAACGGAT,0.209
20,CCACTCCA,-0.174
21,GATCAAAC,-0.00328
22,CACGGAGA,0.355
23,CTCGGAAC,0.182
24,ATTGCAAT,0.0774
25,GTTTGGTA,0.178

row,Sequence,PBM E-score
1,GTCCTAGA,-0.141
2,AAGGTCTC,-0.0653
3,TAACCGGA,0.332
4,AACTAGGA,0.0329
5,CGTCGGAA,0.196
6,TATTTCAA,0.301
7,ACTCCCAT,-0.0456
8,ATTCGGGC,-0.0696
9,CCCGTGCC,-0.126
10,AAACCGGC,0.0626
11,TATACGCA,0.0114
12,ATACGGAG,0.362
13,CTACTATC,0.312
14,AACCGAGA,0.195
15,TAGTCGGA,0.317
16,CTCGGAAG,0.174
17,TAAAGAAA,0.301
18,AGTCGGAT,0.173
19,ATGTAGTC,0.18
20,CGCCGATA,-0.197
21,AATTGACC,0.0635
22,ACCGAGAA,0.229
